Measured values as given in PubChem BioAssay (EPA / NIEHS).
Values joined by “and” are separate entries in the source; they are usually repeats but may differ in a detail not shown here. Identical values can stand only once. Results filed as inconclusive are left out. Active and inactive are the calls of the source. The calls were made as follows: active = hit-call score of the fitted dose curve at least 0.9, where 1 is the maximum; inconclusive = response in the unintended direction; inactive = score below 0.9.

What was measured:
[1] = target: Cellular tumor antigen p53 (Homo sapiens) (UniProt P04637); assay: TOX21_p53_BLA_p3_ratio: Tox21 HCT-116 p53 Agonism Beta-lactamase Assay, Ratio, Phase 3 (AID 2283596)
Summary of the method: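 Cells were seeded at 4000/well, rested 5 h at 37C, then dosed with DMSO compound solutions (217-fold dilution) for 16 h. CCF4-AM substrate was loaded for 2 h at room temperature, and the 460/530 nm emission ratio was fitted for gain of signal versus DMSO.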

[2] = TOX21_p53_BLA_p3_viability: Viability Assessment in the Tox21 HCT-116 p53 Agonism Beta-lactamase Assay, Phase 3 (AID 2283593);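 also: cells exposed to compound for 16 h before reading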
Summary of the method: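 Cellular ATP was quantified by CellTiter-Glo luminescence, read after 30 min at room temperature. Beforehand, HCT116 cells (4000/well) received compound 5 h post-seeding, 217-fold diluted from DMSO, then incubated 16 h at 37C.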

[3] = TOX21_p53_BLA_p4_viability: Viability Assessment in the Tox21 HCT-116 p53 Agonism Beta-lactamase Assay, Phase 4 (AID 2283597);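 also: hits lower the luminescence signal meaning cytotoxicity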
Summary of the method: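 Cytotoxicity was inferred from loss of CellTiter-Glo luminescence. HCT116 cells had been dosed with compounds after 5 h plating, incubated 16 h at 37C and 5% CO2, and exposed to the CCF4-AM substrate for 2 h.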

[4] = target: Cellular tumor antigen p53 (Homo sapiens) (UniProt P04637); assay: TOX21_p53_BLA_p5_ratio: Tox21 HCT-116 p53 Agonism Beta-lactamase Assay, Ratio, Phase 5 (AID 2283599)
Summary of the method: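 Beta-lactamase reporter ratio (blue 460 nm over green 530 nm, 405 nm excitation) after 2 h CCF4-AM loading, in HCT-116 cells exposed 16 h at 37 C to compounds pinned at 217-fold dilution. Increases relative to DMSO baseline scored.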

[5] = TOX21_p53_BLA_p5_viability: Viability Assessment in the Tox21 HCT-116 p53 Agonism Beta-lactamase Assay, Phase 5 (AID 2283600)
Summary of the method: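 Luciferase-coupled ATP quantitation of cells treated for 16 h (37C, 5% CO2) with test chemicals delivered in DMSO via a 217-fold dilution; 4000 cells/well; reagent incubated 30 min at room temperature before luminescence reading.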

[6] = target: Cellular tumor antigen p53 (Homo sapiens) (UniProt P04637); assay: TOX21_p53_BLA_p4_ratio: Tox21 HCT-116 p53 Agonism Beta-lactamase Assay, Ratio, Phase 4 (AID 2283601)
Summary of the method: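 Signal is the blue/green (460nm/530nm) ratio of cleaved versus uncleaved CCF4-AM substrate, read after 2 h substrate loading. Cells were HCT116 carrying the p53-responsive beta-lactamase reporter, dosed 16 h at 37C, 5% CO2; CellTiter-Glo measured in parallel.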

[7] = Tanguay_ZF_120hpf_YSE_legacy: (Legacy) Oregon State University Tanguay Lab 120 Hour Post-fertilization zebrafish Assay for Yolk Sac Edema (AID 2283634);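 as to AC50: actives raise the incidence of yolk sac edema above the DMSO baseline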
Summary of the method: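 Tropical 5D wild-type embryos, dechorionated with pronase at 4 hpf, were exposed singly from 6 hpf to 120 hpf under static, sealed, dark conditions at 28C with 0.64% DMSO final. Yolk sac edema was scored present/absent by brightfield microscopy.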

[8] = Tanguay_ZF_120hpf_AXIS_legacy: (Legacy) Oregon State University Tanguay Lab 120 Hour Post-fertilization zebrafish Assay for Body Axis Malformation (AID 2283635);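 as to AC50: potency for an increased fraction of larvae scored with body axis malformation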
Summary of the method: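 Tropical 5D wild-type zebrafish embryos, dechorionated with pronase at 4 hpf, were placed singly in wells at 6 hpf and exposed statically to test chemical (0.64% DMSO final) at 28C until 120 hpf, then scored by brightfield for body axis defects.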

[9] = Tanguay_ZF_120hpf_EYE_legacy: (Legacy) Oregon State University Tanguay Lab 120 Hour Post-fertilization zebrafish Assay for Eye Malformation (AID 2283636);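 also: binary presence or absence of eye malformation scored by brightfield in 120 hpf larvae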
Summary of the method: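 Binary brightfield scoring of eye defects at 120 hpf after static exposure from 6 hpf of single pronase-dechorionated wild-type embryos (28C, 0.64% DMSO). Non-mortality endpoints omitted where embryos died; fit vs DMSO.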

[10] = Tanguay_ZF_120hpf_SNOU_legacy: (Legacy) Oregon State University Tanguay Lab 120 Hour Post-fertilization zebrafish Assay for Snout Malformation (AID 2283637)
Summary of the method: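 Binary snout-malformation call at 120 hpf in wild-type 5D embryos, chorion removed by pronase, under static exposure from 6 hpf at 28C (0.64% DMSO). Embryos dying by 24 or 120 hpf excluded.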

[11] = Tanguay_ZF_120hpf_JAW_legacy: (Legacy) Oregon State University Tanguay Lab 120 Hour Post-fertilization zebrafish Assay for Jaw Malformation (AID 2283638);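 as to AC50: active means more embryos with jaw malformation than DMSO controls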
Summary of the method: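 Tropical 5D wild-type embryos, dechorionated with pronase at 4 hpf, were placed singly per well at 6 hpf and statically exposed at 28C until 120 hpf (0.64% DMSO final). Jaw malformation scored as present/absent by brightfield microscopy at 120 hpf, analyzed relative to DMSO.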

[12] = Tanguay_ZF_120hpf_OTIC_legacy: (Legacy) Oregon State University Tanguay Lab 120 Hour Post-fertilization zebrafish Assay for Otic Vesicle Malformation (AID 2283639)
Summary of the method: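 Binary scoring of otic vesicle defects at 120 hpf in zebrafish (Tropical 5D) held under static exposure at 28C, sealed and shaded, with final DMSO 0.64%. Embryos dying by 24 or 120 hpf excluded; fitted positively against DMSO.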

[13] = Tanguay_ZF_120hpf_PE_legacy: (Legacy) Oregon State University Tanguay Lab 120 Hour Post-fertilization zebrafish Assay for Pericardial Edema (AID 2283640);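 as to AC50: potency for increased incidence of pericardial edema versus DMSO baseline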
Summary of the method: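 Tropical 5D wild-type zebrafish embryos were exposed statically to 120 hpf at 28C, sealed and foil-covered, in 0.64% DMSO final. Pericardial edema was scored present/absent by brightfield microscopy; dead embryos were not scored.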

[14] = Tanguay_ZF_120hpf_PFIN_legacy: (Legacy) Oregon State University Tanguay Lab 120 Hour Post-fertilization zebrafish Assay for Pectoral Fin Malformation (AID 2283648);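 also: each larva judged yes or no for fin defect by brightfield with dead larvae skipped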
Summary of the method: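 Pectoral fin malformation was recorded as a binary endpoint at 120 hpf in wild-type Tropical 5D larvae, which had been dechorionated and exposed statically from 6 hpf at 28C in 0.64% DMSO. Dead embryos were excluded.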

[15] = Tanguay_ZF_120hpf_PIG_legacy: (Legacy) Oregon State University Tanguay Lab 120 Hour Post-fertilization zebrafish Assay for Pigmentation Malformation (AID 2283650)
Summary of the method: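 Pigment malformation recorded as a binary call at 120 hpf in zebrafish (Tropical 5D) exposed singly from 6 hpf after pronase dechorionation. Static, sealed, 28C exposure, 0.64% DMSO; mortality excludes scoring; positive-direction fit against DMSO.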

[16] = Tanguay_ZF_120hpf_CIRC_legacy: (Legacy) Oregon State University Tanguay Lab 120 Hour Post-fertilization zebrafish Assay for Circulatory Malformation (AID 2283651)
Summary of the method: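 Binary circulatory malformation call at 120 hpf by brightfield imaging of zebrafish larvae; chorion removed at 4 hpf, static exposure from 6 hpf in sealed dark plates at 28C, final DMSO 0.64%; non-mortality endpoints skipped if embryo died.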

[17] = Tanguay_ZF_120hpf_SWIM_legacy: (Legacy) Oregon State University Tanguay Lab 120 Hour Post-fertilization zebrafish Assay for Swim Bladder Malformation (AID 2283654);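 also: swim bladder malformation in each larva scored yes or no under brightfield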
Summary of the method: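 Scoring is binary for swim bladder defects at 120 hpf, by brightfield inspection of zebrafish larvae. Embryos were exposed singly from 6 hpf after pronase dechorionation, at 28C with 0.64% DMSO; mortality excluded scoring.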

[18] = Tanguay_ZF_120hpf_TRUN_legacy: (Legacy) Oregon State University Tanguay Lab 120 Hour Post-fertilization zebrafish Assay for Truncated Body (AID 2283655)
Summary of the method: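 Tropical 5D wild-type embryos, dechorionated with pronase at 4 hpf, were placed singly in wells at 6 hpf and statically exposed at 28C until 120 hpf, final DMSO 0.64%. Truncated body was scored present/absent by brightfield microscopy.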

Measured: AC50

Cellular tumor antigen p53 (Homo sapiens), sequence (P04637 whole entry, looked up): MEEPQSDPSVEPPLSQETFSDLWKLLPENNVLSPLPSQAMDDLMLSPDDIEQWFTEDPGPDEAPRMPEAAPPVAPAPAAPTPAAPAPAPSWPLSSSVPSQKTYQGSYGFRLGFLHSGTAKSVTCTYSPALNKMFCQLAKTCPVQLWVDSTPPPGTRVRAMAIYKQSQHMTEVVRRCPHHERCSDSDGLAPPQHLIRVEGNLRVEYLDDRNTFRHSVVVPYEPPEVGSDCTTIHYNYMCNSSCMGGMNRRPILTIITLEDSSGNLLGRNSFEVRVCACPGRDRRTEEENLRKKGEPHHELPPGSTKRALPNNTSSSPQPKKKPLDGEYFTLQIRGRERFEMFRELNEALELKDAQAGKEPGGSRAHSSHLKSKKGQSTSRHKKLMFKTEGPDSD

CC(=O)Nc1ccc(S(N)(=O)=O)cc1
inactive: [1]

C[C@]12CC[C@@H]3c4ccc(O)cc4CC[C@H]3[C@@H]1CC[C@@H]2OC(=O)CCC1CCCC1
inactive: [2] | [1] | [3] | [4] | [5] | [6]

CCCCCCCCCC=CCC1CC(=O)OC1=O (configuration not stated)
inactive: [2] | [1] | [3] | [4] | [5] | [6]

CCCCCCCCCCCCCC[n+]1ccccc1
active: [1] 14.1 µM | [3] 13.3 µM | [6] 21.6 µM
inactive: [2] | [4] | [5]

CC(C)(O)C(=O)c1ccccc1
inactive: [2] | [5]

c1ccc(CNc2ncnc3c2ncn3C2CCCCO2)cc1 (configuration not stated)
inactive: [2] | [3] | [5]

Cc1ccc(S(=O)(=O)O)cc1
inactive: [2] | [3] | [5]

CC(C)(C)C1CCCCC1O (configuration not stated)
inactive: [2] | [3] | [4] | [6]

CCCCCCCCCCCC[N+](C)(C)CCCCCCCCCCCC
active: [2] 50.7 µM | [1] 66.5 µM | [3] 46.1 µM | [4] 56.6 µM | [5] 37 µM | [6] 32.3 µM

C=CC(C)(CCC=C(C)C)OC(C)=O (configuration not stated)
inactive: [2] | [1] | [3] | [4] | [6]

O=C(CCCN1CCC(O)(c2ccc(Cl)cc2)CC1)c1ccc(F)cc1
active: [7] 13.1 µM | [8] 5.66 µM | [9] 4.96 µM | [10] 2.46 µM | [11] 5.66 µM | [13] 3.98 µM | [14] 5.92 µM
inactive: all other assays above

Cc1cc(Cc2cc(C)cc(C(C)(C)C)c2O)c(O)c(C(C)(C)C)c1
active: [2] 19.1 µM and 20.2 µM | [1] 44.8 µM and 57.1 µM | [3] 12 µM and 19.2 µM | [4] 33.6 µM and 41.4 µM | [5] 17.7 µM and 16.7 µM | [6] 24.2 µM and 48.1 µM

CN(C)CCOC(c1ccccc1)c1ccccc1
active: [7] 15.4 µM | [8] 22.3 µM | [11] 14.6 µM | [13] 26.7 µM | [18] 24.8 µM
not listed: [1] | [4] | [6] | [14] | [16]
inactive: all other assays above

CC(C)(C)c1ccc(O)c(O)c1
inactive: [2] | [1] | [3] | [4] | [5] | [6]

O=C(O)c1cccc(C(=O)O)n1
inactive: [2] | [1] | [4] | [5] | [6]

Cc1ccc(C(=O)c2ccccc2)cc1
inactive: [1] | [3] | [4] | [6]

Cc1ccc(C)c(S(=O)(=O)O)c1
inactive: [1] | [3] | [5] | [6]

CCCCCCCCCCCCCCC
not listed: [1] | [2] | [3] | [4] | [5] | [6] | [15]
inactive: all other assays above

CCCCCCCCCCCCCCCC(=O)OC
inactive: [3]

NCc1cccc(CN)c1
inactive: [1] | [3] | [5] | [6]

O=C(O)C(=O)O
inactive: [1] | [4] | [6]

Clc1ccc(Nc2nnc(Cc3ccncc3)c3ccccc23)cc1
inactive: [1] | [4] | [6]

CC(=O)CC(C)C
inactive: [1] | [3] | [4] | [5] | [6]

OCC(CO)(CBr)CBr
not listed: [1] | [2] | [3] | [4] | [5] | [6]
inactive: all other assays above
